Screening data: PubChem BioAssay, National Center for Advancing Translational Sciences (NCATS)
Pf growth 96h – inhibits malaria parasite growth, 96 h; Potency, µM (titrated, usually from 28.7 µM), for the others: top-dose activity change, negative = inhibition, hits mostly inhibitors; 320,000 tested, 6.9% active; P. falciparum luciferase reporter growth, 96 h; further: potency means the concentration at half of the fitted maximal effect; on the % scale 0 is the no-effect control and ±100 the full control effect
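Delayed-death screen, second-generation endpoint: infected erythrocytes, 2% hematocrit, 0.05% parasitemia final; 96 hours at 37 C, 5% CO2; luciferase detection reagent; luminescence decrease equals reduced growth.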
Pf growth 48h – inhibits P. falciparum growth in the first generation, 48 h | P. falciparum luciferase growth in erythrocytes, 48 h | Potency, µM (top dose mostly 28.7 µM), for the others: at the top dose activity change, negative = inhibition, actives largely listed as inhibitors | 310,000 tested, 5.9% active; further: potency means the concentration at half of the fitted maximal effect; on the % scale 0 is the no-effect control and ±100 the full control effect
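Luciferase-expressing parasites in RBCs, 2% Hct / 0.1% parasitemia final; RPMI 1640 + 0.5% Albumax; 37 C, 5% CO2, one generation; luminescence read-out, lower signal = inhibition.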
HCV inh – blocks hepatitis C virus. Potency, µM (series often up to 41.8 µM), without a hit: top-dose activity change, negative = inhibition, hits mostly inhibitors. AID 651820. 340,000 tested, 3.4% active. Huh7.5.1 HCVcc-Cre infection, luciferase reporter, 44 h; further: potency means the concentration at half of the fitted maximal effect; on the % scale 0 is the no-effect control and ±100 the full control effect
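Reporter virus HCVcc-Cre (~0.5 moi) infects cells exposed to compound; seeding density 1,000 cells/well with 4 h settling beforehand. Luminescence, 15 sec read, taken 44 h post-infection following a 15 min RT substrate incubation.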
SARS PLpro yeast-1 – blocks SARS-CoV papain-like protease in a yeast assay; S. cerevisiae expressing SARS-CoV PLpro, growth rescue; Potency, µM (series often up to 32.9 µM), for the others: at the top dose activity, positive = growth rescue, actives largely listed as activators; 330,000 tested, 0.19% active; AID 485353; calls by dose curve; further: potency means the concentration at half of the fitted maximal effect; 0% is about no effect; nearly all actives have a fitted effect of over 55% in size
NS1 inh – inhibitors of influenza NS1 protein function | Potency, µM (doses to about 46.1 µM), for inactives: at the top dose activity, positive = more growth | 270,000 tested, 0.4% active | AID 2326; calls by dose curve; further: potency means the concentration at half of the fitted maximal effect; actives are rising curves; nearly all actives have a fitted effect of over 50% in size
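In this qHTS, NS1 from influenza A is expressed in budding yeast, where it slows growth. Cells are switched from glucose to 2% galactose medium (pH 6.0, -URA), treated with compound, and growth recovery is read at OD600.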
AMA1-RON2 inh – inhibitors of Plasmodium falciparum AMA1-RON2 interaction. AlphaScreen AMA1-biotinylated RON2 peptide binding. Potency, µM (highest dose often 58.2 µM), without a hit: at the top dose activity change, negative = inhibition, hits mostly inhibitors. 360,000 tested, 0.2% active. AID 720542;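 further: potency means the concentration at half of the fitted maximal effect; 0% = vehicle wells and -100% = peptide control; nearly all actives have a fitted effect of over 45% in size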
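AMA1 (3D7) with his tag at 25 nM final met compounds first, then biotinylated RON2 peptide at 25 nM; detection used donor plus acceptor beads, 10 µg/mL apiece, read by AlphaScreen after 30 min at room temperature.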
SARS PLpro yeast-2 – Inhibits SARS-CoV PLP in yeast, hit validation | shares compounds with SARS PLpro yeast-1 | yeast expressing SARS-CoV PLpro, growth phenotype rescue | calls only | 1,000 tested, 19% active | AID 652038; call rule not given here
* = called active by the depositor; i = inactive; ? = inconclusive; . = not tested or not shown; + = active, no number; [ ] = remark or other dose. Compounds with a hit are over-represented: about 12% of the library has one in this group of screens. Unless noted, the call rests on the fitted dose curve; in most records, active means well fitted curve in the direction sought with a large enough effect; inconclusive means small, poorly fitted or top-dose-only effect, or another doubt; inactive means no such curve, though single readings can be large; an effect the other way counts as inactive or inconclusive.

SMILES	Pf growth 96h	Pf growth 48h	HCV inh	SARS PLpro yeast-1	NS1 inh	AMA1-RON2 inh	SARS PLpro yeast-2
Cc1ccc(-n2nnnc2-c2cnn(-c3ccc(F)cc3)c2C(F)(F)F)cc1	?	?	?	11%	-2%	-15%	.
O=C(NCCN1CCOCC1)c1ccccc1N1C(=O)[C@@H]2Cc3c([nH]c4ccccc34)C(c3ccc(F)cc3)N2C1=O (stereo partly specified)	?	?	-18%	8%	-17%	-7%	.
Cc1ccc(NC(=O)c2nc[nH]c2C(=O)NCCCCCCNC(=O)c2[nH]cnc2C(=O)Nc2ccc(C)cc2)cc1	.	.	11%	13µM*	.	116%	i
Cc1ccc(NC(=O)CN(C)S(=O)(=O)c2cccs2)cc1C	.	38%	10%	?	12%	-1%	i
Cc1ccc(C(C)C)c(OCc2ccc(C(=O)N/N=C/c3cccc(O)c3O)cc2)c1	2.6µM*	1.7µM*	22µM*	2.8µM*	-32%	41%	?
CCOC(=O)c1cnc2ccc(OC)cc2c1Nc1ccc2c(c1)OCCO2	?	?	?	-6%	-167%	?	.
CCn1cc(S(=O)(=O)Nc2ccc3c(c2)OCCO3)cn1	21%	104%	-13%	-1%	5%	4%	.
O=S(=O)(c1ccc2ccccc2c1)N(CC(O)COCc1ccco1)c1ccccc1 (stereo unspecified)	-17%	-19%	-19%	.	-7%	-10%	.
CC1(C)N=C(N)N=C(N)N1c1cccc(C(=O)Nc2ccc(S(=O)(=O)F)cc2)c1	.	.	.	.	0%	.	.
Nc1nc(SCc2ccccc2Cl)nc2nc3c(cc12)CCCC3	-17%	?	.	?	4%	31%	i
COc1ccc(S(=O)(=O)N2CCCCC2)cc1C(C)C	?	?	0%	?	-52%	-8%	i
Cc1c(C(=O)OCC2CCCO2)[nH]c2c1C(=O)CC(c1ccco1)C2 (stereo unspecified)	.	?	?	?	-10%	-13%	i
O=C(Cn1cnc2c(nnn2Cc2ccccc2F)c1=O)NCC1CCCO1 (stereo unspecified)	8%	4%	-6%	?	?	8%	i
Cc1ccc(O)c(NC(=O)c2cc(-c3ccccc3Cl)on2)c1	?	?	5%	-2%	9%	3%	.
Cn1c(N)c(C(=O)COC(=O)c2ncc(Cl)c(Cl)c2Cl)c(=O)n(C)c1=O	20%	-17%	-18%	13%	.	-17%	.
N#CN(CC(N)=O)c1nc(N2CCCCC2)nc(N2CCCCC2)n1	-8%	?	10µM*	?	2%	-2%	i
O=C(O)COc1ccccc1C(Nc1ccccn1)c1cc(Cl)c2cccnc2c1O (stereo unspecified)	-5%	3%	-1%	5µM*	26%	-10%	i
COc1ccccc1CN1CC(C(=O)NCc2ncccc2C)CCC1=O (stereo unspecified)	-10%	9%	7%	-4%	6%	-16%	.
O=C(NC1CCN(S(=O)(=O)c2cccc([N+](=O)[O-])c2)CC1)C1CCCCC1	9%	-8%	1%	4%	3%	-2%	.
COc1cccc(NC(=O)Cn2cnc3c(oc4nc5c(cc43)CCCC5)c2=O)c1	?	3%	-1%	?	-12%	-3%	?
Cc1[nH]n(-c2ccc(F)cc2)c(=O)c1/C=N/c1sc2c(c1C#N)CCCC2	250%	62%	-4%	-1%	1%	4%	.
CC(C)(C)c1ccc(C(=O)N/C(N)=N/c2nc3ccccc3o2)cc1	9%	.	15%	?	?	24%	i
C[C@@H]1CN([C@H](C)CO)C(=O)c2cc(NS(=O)(=O)c3cn(C)cn3)ccc2O[C@H]1CN(C)C(=O)Nc1ccccc1	.	.	-6%	?	.	8%	i
S=c1[nH]nc(-c2cc3c(s2)-c2ccccc2CC3)o1	34%	36%	9%	-22%	-8%	12%	.
Cc1cc(C(=O)N/N=C/c2cc(Br)cc([N+](=O)[O-])c2O)c2ccccc2n1	-16%	5%	12%	1.8µM*	-40%	35µM*	i
SMILES	Pf growth 96h	Pf growth 48h	HCV inh	SARS PLpro yeast-1	NS1 inh	AMA1-RON2 inh	SARS PLpro yeast-2
O=[N+]([O-])c1ccc2cn(C3OC(CO)C(O)C3O)nc2c1 (stereo unspecified)	.	.	.	.	.	-2%	.
CCN(CC)c1ccc(/C=N/NC(=O)CCC(=O)NCc2ccccc2)c(O)c1	?	13µM*	?	4µM*	-2%	21%	i
O=C(O)c1ccc2c(c1)C(=O)N([C@H](Cc1ccc(-c3ccccc3)cc1)C(=O)O)C2=O	0%	?	.	-14%	.	.	.
CC12CCC(C(=O)C1)C1(C)CCCC(=O)C21 (stereo unspecified)	.	.	24%	.	.	-21%	.
COc1ccc(CCNC(=O)c2ccc(OC)c(OC)c2)cc1OC	18%	6%	1%	7%	8%	9%	.
CCOC(=O)CC(NC(=O)c1ccco1)c1ccc(OC)cc1 (stereo unspecified)	273%	-11%	-10%	?	-10%	12%	i
O=C(Nc1ccc(-n2nncc2-c2ccco2)cc1)c1cccc(F)c1	?	-26%	?	2%	-30%	-7%	.
Cc1ccc(C2(c3noc(CN(C)CCO)n3)CCCC2)cc1	0%	?	6%	0%	3%	25%	.
O=C1c2ccccc2NC(c2cn[nH]c2-c2ccc(Cl)cc2)N1O (stereo unspecified)	-93%	?	?	7.9µM*	19%	-7%[2.32 µM]	?
COc1ccc(C(NC(C)=O)c2ccc3cccnc3c2O)c(OC)c1 (stereo unspecified)	3.3µM*	1.7µM*	5µM*	2.2µM*	-54%	-39%	+
O=C(CN1CCN(Cc2ccccc2)CC1)Nc1cccc(Cl)c1	1%	3%	0%	-4%	5%	-4%	.
COc1ccc(CNC(=O)c2ccc(S(=O)(=O)N3CCCC3)cc2)cc1OC	?	.	12%	?	0%	-4%	i
Cc1onc(NC(=O)c2ccc(Cl)cc2Cl)c1Br	132%	150%	-8%	-6%	-5%	2%	.
O=C(Cc1csc(N2CCOCC2)n1)N/N=C/c1ccc(O)c(O)c1O	1%	1%	17%	10µM*	.	?	i
O=C1c2ccccc2NC(c2cn[nH]c2-c2ccccc2)N1O (stereo unspecified)	34%	21%	-10%	?	18%	56%	i
COc1ccccc1OCC(=O)Nc1oc(-c2ccccc2)c(-c2ccccc2)c1C#N	.	14%	?	9%	16%	-16%	.
COCCN(Cc1ccccc1)C(=O)c1cccc(S(=O)(=O)N2CCN(Cc3ccccc3)CC2)c1	.	.	.	.	.	88%	.
